BoNT-A LC inh2 = blocks Botulinum neurotoxin A light chain protease | multiplex microsphere protease substrate cleavage, flow cytometry | inhibition, % at 10 µM | hit rate 0.17% among 360,000 | AID 588499
Anthrax LF prot = inhibitors of Bacillus anthracis lethal factor protease; hit rate 0.12% among 360,000; multiplex microsphere protease cleavage assay, LF; inhibition, % at 10 µM; P15917
Autofluor counter = compound fluorescence in toxin protease inhibitor counterscreen. compound autofluorescence counterscreen, microsphere flow cytometry; hits give high values. fluorescence intensity (test concentration not listed). hit rate 3.1% among 360,000; in the data active means fluorescence intensity above about 16000; inconclusive means no clear call, values can overlap the other calls
BoNT-F LC inh = blocks Botulinum neurotoxin F light chain protease | Multiplex microsphere protease cleavage assay, flow cytometry | inhibition, % at 10 µM | hit rate 0.22% among 360,000; in the data active means inhibition above about 35%, passing the limit was not always enough; inconclusive means no clear call, values can overlap the other calls
TcdB inh = blocks C. difficile toxin B glycohydrolase activity; TcdB glycohydrolase enzymatic assay, plate reader; AID 652162; P18177; hit rate 0.24% among 350,000; inhibition, % at 9.99 µM; in the data active means inhibition above about 10%
BoNTA LC inh 1 = inhibitors of Botulinum neurotoxin A light chain protease. inhibition, % at 10 µM. shares compounds with BoNT-F LC inh. AID 602139. multiplex microsphere protease assay, flow cytometry. hit rate 3% among 720; in the data active means inhibition above about 32%
BoNT-F LC CP1 = blocks botulinum neurotoxin F light chain protease; 720 tested, under 10 active; multiplex microsphere protease cleavage assay, flow cytometry; inhibition, % at 10 µM; shares compounds with BoNT-F LC inh; call rule not given here
Anthrax LF CP1 = blocks anthrax lethal factor protease; shares compounds with BoNT-F LC inh; AID 602142; inhibition, % at 10 µM; multiplex microsphere protease cleavage assay, LF; 720 tested, under 10 active; call rule not given here
Large screens that a line does not name were inactive (follow-up assays come after a bar, where shown). The full list was thinned out, with hits kept by preference. Unless noted, no stated cut-off is given here; in the data, active means inhibition above about 30%; inconclusive means no clear call, values can overlap the other calls; inactive means below that.

O=C(Nc1ccccc1F)N[C@H]1CC[C@@H](CC(=O)N2CCCCC2)O[C@H]1CO	none (no result: BoNT-A LC inh2, Anthrax LF prot, Autofluor counter, BoNT-F LC inh)
COCCCNC(=O)C(Cc1ccccc1)NS(=O)(=O)c1ccc2c(c1)c(=O)n(C)c(=O)n2C (stereo unspecified)	BoNT-F LC inh 51.7 (no result: TcdB inh) | BoNTA LC inh 1 inactive | BoNT-F LC CP1 inactive | Anthrax LF CP1 inactive
O=C(CCCc1nc2ccccc2s1)NCc1ccc(F)cc1	BoNT-F LC inh 39.6 (no result: TcdB inh) | BoNTA LC inh 1 inactive | BoNT-F LC CP1 inactive | Anthrax LF CP1 inactive
C[C@@H]1CN([C@@H](C)CO)C(=O)c2cccc(NS(=O)(=O)c3ccc(F)cc3)c2O[C@@H]1CN(C)Cc1ccncc1	none (no result: BoNT-A LC inh2, Anthrax LF prot, Autofluor counter, BoNT-F LC inh)
CN(C)CCCn1c(=O)n(CCc2ccccc2)c(=O)c2c3c(sc21)CCCCC3	none
C[C@@H]1CCCCO[C@H](CN(C)C(=O)CCCN(C)C)[C@H](C)CN([C@@H](C)CO)C(=O)c2cc(NS(=O)(=O)c3ccc(F)cc3)ccc2O1	none (no result: BoNT-A LC inh2, Anthrax LF prot, Autofluor counter, BoNT-F LC inh)
COc1cc(-c2[nH]nc3c2C(c2ccoc2)C(C#N)=C(N)O3)cc(OC)c1OC (stereo unspecified)	none (no result: TcdB inh)
CC(C)Oc1ccc(C(=O)CCN2CCOCC2)cc1	none | BoNTA LC inh 1 inactive | BoNT-F LC CP1 inactive | Anthrax LF CP1 inactive
Cc1oc(C)c(S(=O)(=O)NCc2cccs2)c1C(=O)O	BoNT-A LC inh2 inconclusive, Anthrax LF prot 38, BoNT-F LC inh inconclusive | BoNTA LC inh 1 inactive | BoNT-F LC CP1 inactive | Anthrax LF CP1 inactive
Cc1ccc(S(=O)(=O)Nc2ccc3c(c2)C(=O)N([C@H](C)CO)C[C@H](C)[C@H](CN(C)Cc2ccncc2)OCCCC[C@H](C)O3)cc1	none (no result: BoNT-A LC inh2, Anthrax LF prot, Autofluor counter, BoNT-F LC inh)
COc1cccc(C2CC(c3ccccc3)=NN2S(=O)(=O)c2ccc(C)cc2)c1OC (stereo unspecified)	BoNT-A LC inh2 39.4, Anthrax LF prot 31.9, Autofluor counter 32220, BoNT-F LC inh 55.3 | BoNTA LC inh 1 inactive | BoNT-F LC CP1 inactive | Anthrax LF CP1 inactive
COc1cc(OC)c(CN2CCc3c([nH]c4ccccc34)C2)cc1Br	BoNT-A LC inh2 51, Autofluor counter 26222, BoNT-F LC inh inconclusive | BoNTA LC inh 1 inactive | BoNT-F LC CP1 inactive | Anthrax LF CP1 inactive
Cc1ccnc(N(C(=O)c2cccs2)C(=O)c2cccs2)c1	none (no result: TcdB inh)
Cc1ccc(-n2c(N)c(C(N)=O)sc2=S)cc1	none (no result: TcdB inh)
CCn1c(=O)c(C(=O)Nc2cccnc2)c(O)c2ccccc21	BoNT-F LC inh 40.5 (no result: TcdB inh) | BoNTA LC inh 1 inactive | BoNT-F LC CP1 inactive | Anthrax LF CP1 inactive
CCOc1ccc(-c2n[nH]c(=S)o2)cc1	none
O=C(CCN1CCOCC1)c1ccc(Cl)cc1	BoNT-F LC inh 42 | BoNTA LC inh 1 inactive | BoNT-F LC CP1 inactive | Anthrax LF CP1 inactive
c1ccc(-c2ncc3ccccn23)cc1	none | BoNTA LC inh 1 inactive | BoNT-F LC CP1 inactive | Anthrax LF CP1 inactive
O=S(=O)(c1ccccc1F)N1CCc2ccccc2C1	Anthrax LF prot 33.9, BoNT-F LC inh inconclusive | BoNTA LC inh 1 inactive | BoNT-F LC CP1 inactive | Anthrax LF CP1 inactive
CNC(=O)C[C@H]1CC[C@H]2[C@H](COc3ccc(NC(=O)Nc4ccc(F)c(F)c4)cc3C(=O)N2C)O1	none (no result: BoNT-A LC inh2, Anthrax LF prot, Autofluor counter, BoNT-F LC inh)
COc1cc(OC)cc(C(=O)Nn2cnnc2)c1	Anthrax LF prot 37.4, BoNT-F LC inh inconclusive | BoNTA LC inh 1 inactive | BoNT-F LC CP1 inactive | Anthrax LF CP1 inactive
O=C(Nc1ccc(Cl)c(Cl)c1)c1ccccc1	none
O=C1CN(C(=O)C2CC2)c2ccccc2N1	BoNT-F LC inh 37.0 (no result: TcdB inh) | BoNTA LC inh 1 inactive | BoNT-F LC CP1 inactive | Anthrax LF CP1 inactive
CO[C@@H]1CN(C)C(=O)c2ccc(NC(=O)C3CCC3)cc2OC[C@@H](C)N(Cc2ccncc2)C[C@H]1C	none (no result: BoNT-A LC inh2, Anthrax LF prot, Autofluor counter, BoNT-F LC inh)
CCN(CC)CCCN=Cc1c(O)n(CCc2ccc(F)cc2)c(=O)[nH]c1=O	none (no result: TcdB inh)
COc1ccc(C(=O)N2CCCC(C(=O)N3CCN(c4ccccc4)CC3)C2)cc1 (stereo unspecified)	none (no result: BoNT-A LC inh2, Anthrax LF prot, Autofluor counter, BoNT-F LC inh)
Cc1c(NC(=O)c2ccco2)c(=O)n(-c2ccccc2)n1C	BoNT-F LC inh inconclusive
Cc1cc(C(=O)Nc2sc3c(c2C#N)CCC(C)C3)no1 (stereo unspecified)	none (no result: TcdB inh)
C[C@@H]1CN([C@H](C)CO)C(=O)Cc2cc(NC(=O)Nc3ccc(F)cc3)ccc2O[C@@H]1CN(C)S(=O)(=O)c1cccs1	none (no result: BoNT-A LC inh2, Anthrax LF prot, Autofluor counter, BoNT-F LC inh)
O=C1N(c2ccccc2)c2ccccc2C1(O)C(F)(F)F (stereo unspecified)	Anthrax LF prot 35.9 | BoNTA LC inh 1 inactive | BoNT-F LC CP1 inactive | Anthrax LF CP1 inactive
CCN(CC)CCCN(Cc1cc2cc3c(cc2[nH]c1=O)OCO3)C(=O)Nc1ccccc1OC	none (no result: TcdB inh)

Assay outcomes: PubChem BioAssay, several laboratories
